Experimental data taken from PubChem BioAssay AID1347383 (Zoeller Lab, School of Medicine, Boston University, 2020).
Active and inactive are the calls of the source.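 How the source made its calls: active means cell survival after UV exposure 2 SD above solvent-only control wells at 10 µM, confirmed on one or two repeats; inactive means the rest.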

Assay: cell survival after pyrene fatty acid photosensitization – ZR-82 cells, Analyticon library, screen 2, phospholipid biosynthesis inhibitor project, primary screen (AID 1347383);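 further: survival reflects blocked phospholipid synthesis cutting uptake of the phototoxic fatty acid; compound and fatty acid exposure 3 h then viability read next day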
Settings: ZR-82 CHO cells, pyrene-fatty acid UV killing, CellTiter Blue; at 10 µM; peroxisome-deficient CHO-K1 variant; with DGAT-1, DGAT-2 and ACAT inhibitors
With `CC(=O)OC/C(=C\COc1cc(=O)oc2cccc(C)c12)CCC=C(C)C` the outcome was “inactive”. For `O=C1CC(c2ccc(O)cc2O)Oc2cc(O)cc(O)c21` (stereo not given), the outcome was “inactive”. In the case of `CC1C=CC2CCCCC2C1CCC1CC(O)CC(=O)O1` (stereo not given), the outcome was “inactive”. With `O=C1c2ccccc2C(=O)c2c(O)ccc(O)c21` the outcome was “inactive”. For `Cn1c(=O)c2c(ncn2C)n(C)c1=O`, the outcome was “inactive”. For `C=C(C)[C@@H]1CC[C@]2(COC(C)=O)CC[C@]3(C)[C@H](CC[C@@H]4[C@@]5(C)CC[C@H](OC(C)=O)C(C)(C)[C@@H]5CC[C@]43C)[C@@H]12`, the outcome was “inactive”. In the case of `Cc1c(O)cc(C(C)C)c(O)c1-c1c(C)c(O)cc(C(C)C)c1O`, the outcome was “inactive”. For `COc1c(O)cc2c3c1COc1cc(O)cc(c1-3)CC2`, the outcome was “inactive”. With `CCC/C=C\C/C=C\CCCC/C=C\Cc1cc(O)cc(O)c1` the outcome was “inactive”. In the case of `O=C1CC(c2ccc(O)cc2)Oc2ccccc21` (stereo not given), the outcome was “inactive”. With `C/C=C(/C(=O)O)N1C(=O)C=C(C)C1=O` the outcome was “inactive”. For `CCCCc1c(CC=C(C)C)[nH]c(=O)c(C)c1O`, the outcome was “inactive”. For `COc1cc2c(c3c1C(=O)C[C@@H](C)O3)CCO2`, the outcome was “inactive”. In the case of `COc1cc(CC(C)C(C)Cc2ccc(O)c(OC)c2)ccc1O` (stereo not given), the outcome was “inactive”. With `C[C@]12CC[C@@H]3c4ccc(O)cc4CC[C@H]3[C@@H]1CCC2=O` the outcome was “inactive”. With `CC/C=C\CC1C(=O)C=CC1(CCCCC1CCC(=O)O1)OC(C)=O` (stereo not given) the outcome was “inactive”. For `COc1cc(CCc2ccccc2)cc(O)c1C/C=C(\C)CCC=C(C)C`, the outcome was “inactive”. For `C=C[C@@]1(C)CC[C@@H]([C@H](C)C(=O)CC=C(C)C)O1`, the outcome was “inactive”. For `CO[C@@H]1C(=O)CC[C@]2(O)CO[C@H](CC=C(C)C)[C@](C)(O)[C@@]12O`, the outcome was “inactive”. For `Cc1c(O)c2c(oc1=O)C(C)(O)C(C)OC2` (stereo not given), the outcome was “inactive”. With `CCCCCCCCCCCCC(O)/C=C/CCC(=O)O` (stereo not given) the outcome was “inactive”. With `O=C1NC(Cc2ccccc2)C(=O)N2CCCC12` (stereo not given) the outcome was “inactive”. With `C=C1CCC2C(C)(C)C(OC(C)=O)CCC2(C)C1COc1ccc2ccc(=O)oc2c1` (stereo not given) the outcome was “inactive”. With `O=c1c(O)c(-c2ccc(O)cc2)oc2cc(O)cc(O)c12` the outcome was “inactive”. In the case of `COc1ccc(C(O)CNC(=O)/C=C/c2ccccc2)cc1` (stereo not given), the outcome was “inactive”. For `O=C(O)c1ccc(CO)o1`, the outcome was “inactive”. For `C=C1C[C@H](O)C[C@]2(C)CC[C@@H](C(C)(C)O)CC12` (stereo not given in full), the outcome was “inactive”. In the case of `Cc1cc(O)c2c(c1)C(=O)c1cccc(O)c1C2=O`, the outcome was “inactive”. For `COc1cc2ccc3c(c2cc1OC)N(C)Cc1c(OC)c(OC)cc(OC)c1-3`, the outcome was “inactive”. For `CC(C)=CCCC1(C)C(CC=C(C)C)CC2(CC=C(C)C)C(=O)C(=C(O)c3ccccc3)C(=O)C1(C)C2=O` (stereo not given), the outcome was “inactive”. For `COc1c2c(nc3occc13)C(CC=C(C)C)(OC)C(O)CC2` (stereo not given), the outcome was “inactive”. With `Oc1cc(O)c2c(c1)O[C@H](c1ccc(O)c(O)c1)[C@H](O)C2` the outcome was “inactive”. In the case of `C[C@]12CC(=O)C3C[C@@]1(O)OC(O2)[C@H]3COC(=O)c1ccccc1`, the outcome was “inactive”. With `COC1C(=O)CCC2(CO2)C1(O)C1(C)OC1CC=C(C)C` (stereo not given) the outcome was “inactive”. For `O=C(O)C(O)Cc1c[nH]c2ccccc12` (stereo not given), the outcome was “inactive”. With `COC1=CC(=O)CC(C)C12Oc1cc(OC)cc(OC)c1C2=O` (stereo not given) the outcome was “inactive”. For `C=CCc1ccc(O)c(O)c1`, the outcome was “inactive”. In the case of `OC1C(O)C(O)C(O)C(O)C1O` (stereo not given), the outcome was “inactive”. In the case of `COC(=O)CC(O)C1OC(c2ccccc2)C(O)C1O` (stereo not given), the outcome was “inactive”. In the case of `CC(C)CNC(=O)/C=C/C=C/Cc1cccs1`, the outcome was “inactive”.
